Values without a mark were called inactive. Results filed as inconclusive are left out. Activity calls are given as the source filed them. Unless noted, calls follow the shape of the dose curve; as a rule, active = well fitted curve in the direction sought with a large enough effect; inconclusive = small, poorly fitted or top-dose-only effect, or another doubt; inactive = no such curve, though single readings can be large; an effect the other way counts as inactive or inconclusive.
Tests used:
[1] = Confirmation and Secondary Assay for Modulators of Hemoglobin Beta Chain Splicing at IVS2 654 locus (AID 910);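 also: per-well total GFP intensity by laser scanning cytometry after 2-day treatment; % of control where 0% means no effect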
Summary of the method: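 HeLa cells stably carrying EGFP interrupted by mutant beta-globin IVS2-654 intron (CMV-driven) were treated with compound for 2 days at 37C; corrected splicing was scored as total peak GFP intensity per well (488 nm excitation, 500-520 nm emission).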

[2] = Confirmation and Secondary Assay for Modulators of Hemoglobin Beta Chain Splicing at IVS2 705 locus (AID 930);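 also: HeLa cells stably expressing the EGFP-705 splicing reporter; GFP fluorescence per well restored by corrected splicing of the IVS2-705 intron in EGFP; series mostly up to about 46 µM; % of control where 0% means no effect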
Summary of the method: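 Secondary splice-site specificity test uses HeLa expressing CMV-driven EGFP interrupted by IVS2-705; cells were treated 2 days at 37C with 500 nM antisense PNA as positive control.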

[3] = qHTS Assay for Identification of Small Molecule Agonists for Thrombopoietin (TPO) Signaling Pathway (AID 917); also: % is scaled to controls: 0 for no effect and ±100 for the full control effect
Description: (§1) NIH Molecular Libraries Screening Centers Network [MLSCN]
(§2) NIH Chemical Genomics Center [NCGC]
The thrombopoietin (TPO) signaling pathway was assayed in murine Ba/F3 cells stably transfected with the human TPO receptor and a luciferase reporter gene controlled by the Glycoprotein IIb promoter (provided by Axxam). BaF3 cells are an IL-3-dependent pro B cell line that upon TPO stimulation, undergo cell division and induce the megakaryocyte marker, Glycoprotein IIb. The assay was screened at the EC50 of TPO (26 pM) to identify activators of the pathway.
(§3) NCGC Assay Protocol Summary:
Cells were maintained at 37 C and 5% CO2in RPMI with 10% fetal bovine serum, 0.5 ng/mL murine IL-3, 100U/ml penicillin and 100 ug/ml streptomycin. Prior to plating, cells were incubated overnight in medium without IL-3. Cells were plated at 250 cells/5uL/well into white solid 1536-well plates, 23 nL of compounds were delivered by a pin tool, and 1 uL of TPO (26 pM final concentration in IL-3 deficient medium) was added. Following 24 hrs of incubation at 37 C and 5% CO2, 4 uL of Steadylite detector mix (PerkinElmer) was added, the plates incubated at room temperature for 10 min and luminescence was measured for 10 s and 2X binning by a ViewLux detector (Perkin Elmer).

[4] = target: Muscarinic acetylcholine receptor M1 (Rattus norvegicus) (UniProt P08482); experiment: qHTS Assay for Antagonists of Acetylcholine Muscarinic M1 Receptor: Kinetic Measurement of Intracellular Calcium Response (AID 943);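 also: Fluo-4 calcium signal as peak divided by basal fluorescence over 4 min; series mostly up to about 35 µM; nearly all actives have a fitted effect of over 75% in size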
Summary of the method: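 Quantitative HTS in CHO-M1 (rat receptor) cells: 10 min compound exposure ahead of 100 nM carbachol, Fluo-4 fluorescence followed 4 min, value expressed as peak-to-basal ratio.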

[5] = target: Muscarinic acetylcholine receptor M1 (Rattus norvegicus) (UniProt P08482); experiment: qHTS Assay for Antagonists of Acetylcholine Muscarinic M1 Receptor: Measurement of IP-One Response (AID 944); also: nearly all actives have a fitted effect of over 75% in size
Summary of the method: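 Antagonism was measured as loss of carbachol-driven (EC80) IP1 accumulation in CHO cells carrying rat M1, using a homogeneous IP-One TR-FRET kit read at 620 and 665 nm.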

[6] = target: Pyruvate kinase (Leishmania mexicana) (UniProt Q27686); experiment: qHTS Validation Assay for Inhibitors of Leishmania Mexicana Pyruvate Kinase (AID 945);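 also: 0% = DMSO only neutral control wells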
Summary of the method: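 Read-out: luminescence from PKLight stop/detection reagent, data normalized to DMSO. Reaction: 0.2 nM E451W LmPYK, 0.5 mM PEP, 0.1 mM ADP, pH 7.2, 1 h room temperature.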

[7] = qHTS Assay for Identification of Small Molecule Antagonists for NFkB Signaling Pathway (AID 895; active = well fitted inhibition curve with a large enough effect in the signal ratio, with a control signal flat, not every such curve was filed as active; the % refers to the signal ratio; also: % is scaled to controls: 0 for no effect and ±100 for the full control effect)
Summary of the method: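 NFkB-bla ME-180 cervical carcinoma cells with beta-lactamase reporter under NFkB response element; compounds added, then TNF alpha at 10 pM final (EC50), 5 h at 37 C. LiveBLAzer substrate 2 h, room temperature; emission 460/530 nm at 405 nm excitation.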

[8] = target: Cytochrome P450 2C19 (Homo sapiens) (UniProt P33261); experiment: qHTS Assay for Inhibitors and Substrates of Cytochrome P450 2C19 (AID 899); also: % is scaled to controls: 0 for no effect and ±100 for the full control effect; nearly all actives have a fitted effect of over 60% in size
Summary of the method: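 Human CYP2C19 (5nM) with Luciferin-H EGE at 10uM (its KM) in 50mM KPO4 was preincubated with compound for 10 min at 37C. NADPH regeneration started a 60 min 37C reaction. Luciferin was read by luminescence, normalized to 57uM ketoconazole.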

[9] = Cell Viability - LYMP2-001 (AID 921);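 also: series mostly up to about 92 µM; cells exposed to compound for 24 h at 37 °C; 0% = DMSO only and full inhibition = tetraoctylammonium bromide control wells; nearly all actives have a fitted effect of over 70% in size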
Description: as §2, §1
National Institutes of Environmental Health Sciences [NIEHS]
National Toxicology Program [NTP]
We have developed a 1536-well cell-based assay for quantitative high throughput screening (qHTS) against a number of cell lines to determine in vitro cytotoxicity of small molecules. This particular assay uses a human lymphoblastoid cell line (LYMP2-001) purchased from Coriell Institute for Medical Research.
as §3
The CellTiter-Glo luminescent cell viability assay (Promega) is a homogeneous method to measure the number of viable cells in culture. The end point readout of this assay is based on quantitation of intracellular ATP, an indicator of metabolic activity, using the luciferase reaction. Luciferase catalyzes the oxidation of beetle Luciferin to oxyluciferin and light in the presence of ATP. The luminescent signal is proportional to amount of ATP present.
Using the CellTiter-Glo luminescent cell viability assay, the amount of cellular ATP was measured in the lymphoblastoid cell line with complete culture medium following compound treatment for 24 hours. The assay was performed in opaque white Kalypsys 1536-well plates. In the screen, tetraoctylammonium bromide was used as positive control. Library compounds were measured for their ability to cause acute toxicity in the cell line, as reflected by a decrease in intracellular ATP levels, in a concentration-dependent manner. […] AC50 values were determined from concentration-response data modeled with the standard Hill equation.
qHTS protocol for CellTiter Glo lymphoblastoid cellular assay
[Step] [Parameter] [Value] [Description]
1. Reagent; 5 uL; 2500 lymphoblastoid cells/well
2. Time; 5 hr; 37 C incubation
4. Controls; 23 nL; Tetraoctylammonium bromide 6.4pM to 92 uM
5. Time; 24 hr; 37 C incubation
6. Reagent; 5 uL; CellTiter Glo reagent
7. Time; 30 min; Room Temperature
8. Detection; Luminescence; Viewlux plate reader
Keywords: cell viability, cytotoxicity, lymphoblastoid cell line, luminescence, NTPHTS, NTPHTS_NCGC, NIEHS, DSSTox, MLSMR, MLSCN, NIH Roadmap, qHTS, NCGC

[10] = MultiTox-Fluor Cytotoxicity Assay - LYMP1-001 - Dead Cells (AID 946);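 also: cells exposed to compound for 16 h; 0% = DMSO and 100% = tetraoctylammonium bromide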
Summary of the method: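 In this qHTS, 15 uM tetraoctylammonium bromide defined 100% and DMSO defined basal activity. Lymphoblastoid cells (LYMP1-001, 2500 per well) received compound for 16 hr at 37 C before a fluorogenic dead-cell substrate readout at 485/520 nm.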

Chain of Pyruvate kinase (Leishmania mexicana) (Q27686 2-499 E452W): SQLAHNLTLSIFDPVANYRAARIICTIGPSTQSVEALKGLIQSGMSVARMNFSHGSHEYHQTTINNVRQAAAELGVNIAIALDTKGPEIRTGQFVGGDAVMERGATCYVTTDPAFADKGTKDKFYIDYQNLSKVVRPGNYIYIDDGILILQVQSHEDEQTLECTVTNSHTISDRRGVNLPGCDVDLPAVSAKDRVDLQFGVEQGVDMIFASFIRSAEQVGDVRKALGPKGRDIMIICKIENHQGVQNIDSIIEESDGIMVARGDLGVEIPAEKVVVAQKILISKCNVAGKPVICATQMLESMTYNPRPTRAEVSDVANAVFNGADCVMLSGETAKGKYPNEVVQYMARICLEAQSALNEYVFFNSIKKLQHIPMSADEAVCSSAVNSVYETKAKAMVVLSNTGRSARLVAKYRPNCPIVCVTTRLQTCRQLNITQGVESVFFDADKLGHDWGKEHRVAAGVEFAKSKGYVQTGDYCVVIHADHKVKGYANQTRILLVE
Chain of Cytochrome P450 2C19 (Homo sapiens) (P33261 whole entry, looked up): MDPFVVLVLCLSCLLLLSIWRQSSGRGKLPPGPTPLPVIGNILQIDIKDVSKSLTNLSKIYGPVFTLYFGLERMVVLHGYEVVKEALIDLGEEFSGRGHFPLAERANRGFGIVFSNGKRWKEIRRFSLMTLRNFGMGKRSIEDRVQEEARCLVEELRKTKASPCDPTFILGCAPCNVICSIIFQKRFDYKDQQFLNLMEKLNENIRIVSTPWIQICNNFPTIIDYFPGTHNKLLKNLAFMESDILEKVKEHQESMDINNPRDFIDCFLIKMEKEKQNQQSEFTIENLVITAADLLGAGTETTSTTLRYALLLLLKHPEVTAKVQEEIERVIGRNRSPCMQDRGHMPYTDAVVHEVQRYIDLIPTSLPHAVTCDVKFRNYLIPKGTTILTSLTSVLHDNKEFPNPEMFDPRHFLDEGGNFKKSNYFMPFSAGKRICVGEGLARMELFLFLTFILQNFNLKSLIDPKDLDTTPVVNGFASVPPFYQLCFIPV
Chain of Muscarinic acetylcholine receptor M1 (Rattus norvegicus) (P08482 whole entry, looked up): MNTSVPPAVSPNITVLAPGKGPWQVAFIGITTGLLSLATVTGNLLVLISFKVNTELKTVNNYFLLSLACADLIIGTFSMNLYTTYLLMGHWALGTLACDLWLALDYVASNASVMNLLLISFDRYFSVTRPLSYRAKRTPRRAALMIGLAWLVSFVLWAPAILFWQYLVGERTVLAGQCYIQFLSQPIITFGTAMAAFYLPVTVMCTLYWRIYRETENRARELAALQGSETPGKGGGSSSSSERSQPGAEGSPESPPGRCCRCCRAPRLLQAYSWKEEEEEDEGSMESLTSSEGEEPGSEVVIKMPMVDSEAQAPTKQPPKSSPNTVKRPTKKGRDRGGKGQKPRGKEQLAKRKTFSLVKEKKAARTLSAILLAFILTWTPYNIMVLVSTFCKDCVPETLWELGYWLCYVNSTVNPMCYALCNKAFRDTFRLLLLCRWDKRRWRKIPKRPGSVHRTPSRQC

SMILES: CCCCCCCCCCCCCCCC(=O)OC/C=C(C)/C=C/C=C(C)/C=C/C1=C(C)CCCC1(C)C
- outcome [1]: inactive
- outcome [2]: inactive

SMILES: Cc1ccc(OC[C@H](O)[C@H](C)NC(C)C)c2c1CCC2
- outcome [3]: inactive
- outcome [4]: inactive
- outcome [5]: inactive
- outcome [6]: inactive

SMILES: NCCCC(=O)O
- outcome [7]: inactive
- outcome [8]: inactive
- outcome [1]: inactive
- outcome [3]: inactive
- outcome [2]: inactive
- outcome [4]: inactive
- outcome [5]: inactive
- outcome [6]: inactive

SMILES: O=C(O)c1cc2ccccc2c(Cc2c(O)c(C(=O)O)cc3ccccc23)c1O
- activity, negative = inhibition [8]: 1.36% [at 11.4 µM]

SMILES: COC1=CC(=O)C[C@@H](C)[C@@]12Oc1c(Cl)c(OC)cc(OC)c1C2=O
- outcome [8]: inactive

SMILES: COC(C)=O
- outcome [9]: inactive
- outcome [10]: inactive

SMILES: C1CNCCN1
- outcome [1]: inactive
- outcome [2]: inactive

SMILES: C=Cc1ccccc1
- outcome [9]: inactive
- outcome [10]: inactive

SMILES: O=C(O)CC(O)(CC(=O)O)C(=O)O
- outcome [1]: inactive
- outcome [9]: inactive
- outcome [2]: inactive
- outcome [10]: inactive

SMILES: CCCCCCCCCC(=O)O
- outcome [9]: inactive
- outcome [10]: inactive

SMILES: CN[C@H]1CC[C@@H](c2ccc(Cl)c(Cl)c2)c2ccccc21
- outcome [6]: inactive

SMILES: CN(C)Cc1ccccc1
- outcome [9]: inactive
- outcome [10]: inactive
